Each structure is given as a SMILES string.

Results on ten molecules are retold here after article PMC5540273 (PLoS ONE, 2017).

Among the test systems are PLK2; PLK3; PLK4; PRKCD; PRKCE; PRKCH; PRKCI; PRKCQ; PRKD1; PRKD2; PRKD3; PRKG1; PRKG2; PRKX; PRP4; QSK; RAF1; RET.
What all share (details): concentration: 1 μM, replicates: in singlicate; n = 1
The next assay concerns T1, PRKR.
T1 construct: gene EIF2AK2

A further assay relates to T2, PYK2.
T2 construct: gene PTK2B
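Further: KINOMEscan kinase panel screen.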

In the case of `CN(C)c1ncnc2nc[nH]c12` [SKF-31736], the “%Inh” value worked out at 20% in the assay with PLK2; 30% with PLK3; 1% with PLK4; 0% in the assay with PRKCD; 3% in the assay on PRKCE; 0% with PRKCH. For the same molecule, the “%Inh” value with PRKCI was 0%; in the assay on PRKCQ, 0%; in the assay with PRKD1, 0%; in the assay with PRKD2 it was 0%; in the assay with PRKD3 it was 0%; with PRKG1 it was 19%. The “%Inh” value was found to be 0% with PRKG2; 0% with PRKR; 0% in the assay with PRKX; 0% with PRP4; 0% in the assay on PYK2; 27% in the assay with QSK. In addition, the “%Inh” value with RAF1 and in the assay with RET was 0% each time.
`COc1cccc(CC(=O)N2CCc3cc(-c4cn(C)c5ncnc(N)c45)ccc32)c1` [GSK2608899]: the “%Inh” value with PLK2 is recorded as 0%; in the assay with PLK3, 0%; in the assay with PLK4, 4%; with PRKCD, 17%; in the assay with PRKCE it was 1%; with PRKCH, 10%. The “%Inh” value in the assay on PRKCI was 31%; in the assay with PRKCQ, 0%; in the assay on PRKD1, 18%; with PRKD2, 1%; in the assay with PRKD3, 0%; with PRKG1, 22%. Further, the “%Inh” value in the assay with PRKG2 stood at 0%; with PRKR, 15%; in the assay on PRKX, 3%; in the assay on PRP4, 0%; with PYK2, 25%; with QSK, 11%. Moreover, the “%Inh” value in the assay with RAF1 is 0%; in the assay on RET it was 37%.
Turning to `CCn1c(-c2nonc2N)nc2c(-c3ccccc3)ncc(OCCCN)c21.O=C(O)C(F)(F)F.O=C(O)C(F)(F)F` [GSK260205], the “%Inh” value in the assay with PLK2 was 0%; in the assay with PLK3, 0%; in the assay on PLK4, 0%; with PRKCD it was 97.9%; with PRKCE it was 97.3%; with PRKCH it was 95.6%. Also, the “%Inh” value is given as 69% in the assay with PRKCI; 93% in the assay on PRKCQ; 91.2% in the assay with PRKD1; 93.6% with PRKD2; 100% with PRKD3; 5% in the assay with PRKG1. For the same molecule, the “%Inh” value in the assay with PRKG2 came to 95.7%; in the assay with PRKR it was 0%; with PRKX, 28%; in the assay with PRP4, 27%; in the assay on PYK2 it was 6%; with QSK, 27%. The “%Inh” value with RAF1 came out at 6%; in the assay with RET it was 91.7%.
As to `Cn1cc(-c2ccc3c(c2)CCN3C(=O)Cc2cc(F)cc(F)c2F)c2c(N)ncnc21` [GSK2634140], the “%Inh” value with PLK2 was 0%; with PLK3, 0%; with PLK4, 0%; in the assay on PRKCD, 0%; with PRKCE, 0%; with PRKCH, 17%. In addition, the “%Inh” value in the assay on PRKCI was 0%; with PRKCQ it was 20%; in the assay with PRKD1 it was 100%; in the assay on PRKD2, 0%; in the assay on PRKD3 it was 0%; in the assay with PRKG1, 0%. The “%Inh” value in the assay on PRKG2 was found to be 0%; in the assay with PRKR, 2%; in the assay on PRKX it was 16%; in the assay on PRP4, 21%; with PYK2 it was 12%; in the assay with QSK it was 0%. The “%Inh” value amounted to 18% in the assay with RAF1 and 5% with RET.
Regarding `COc1cc(Nc2nccc(N3CCC(NC(=O)Nc4ccc5c(c4)OCO5)C3)n2)cc(OC)c1OC` (centres unmarked) [GSK1379766], the “%Inh” value came out at 0% with PLK2; 2% with PLK3; 48% in the assay with PLK4; 0% in the assay on PRKCD; 8% in the assay on PRKCE; 0% with PRKCH. Also, the “%Inh” value in the assay on PRKCI is recorded as 11%; with PRKCQ, 0%; in the assay with PRKD1, 0%; in the assay on PRKD2, 0%; in the assay with PRKD3 it was 0%; in the assay with PRKG1, 0%. Further, the “%Inh” value in the assay on PRKG2 was found to be 0%; with PRKR, 0%; with PRKX, 33%; in the assay on PRP4 it was 50%; with PYK2, 15%; in the assay on QSK, 3%. Further, the “%Inh” value amounted to 0% in the assay with RAF1 and 28% in the assay on RET.
As to `Cl.O=C(Nc1ccc(Oc2ccc3[nH]c(NC(=O)c4ccco4)nc3c2)cc1)Nc1cc(C(F)(F)F)ccc1F` [GW683134], the “%Inh” value in the assay on PLK2 turned out to be 0%; in the assay with PLK3, 0%; in the assay on PLK4, 0%; in the assay with PRKCD it was 4%; in the assay with PRKCE, 0%; with PRKCH, 0%. Further, the “%Inh” value with PRKCI was determined as 0%; in the assay with PRKCQ, 9%; in the assay with PRKD1 it was 0%; in the assay with PRKD2 it was 0%; with PRKD3, 37%; with PRKG1 it was 12%. Also, the “%Inh” value came to 0% in the assay with PRKG2; 0% in the assay on PRKR; 20% with PRKX; 27% in the assay with PRP4; 10% in the assay with PYK2; 0% in the assay on QSK. Moreover, the “%Inh” value in the assay on RAF1 is 94.7%; in the assay on RET, 99.9%.
As for `N#Cc1cnc2cc(-c3cnc(CNCCN4CCOCC4)s3)ccc2c1Nc1ccc(Oc2ccccc2)cc1` [GW664114], the “%Inh” value in the assay with PLK2 stood at 0%; with PLK3, 0%; in the assay on PLK4 it was 2%; in the assay on PRKCD, 0%; with PRKCE, 0%; in the assay on PRKCH, 96.3%. The “%Inh” value came out at 5% with PRKCI; 0% in the assay with PRKCQ; 0% in the assay with PRKD1; 18% with PRKD2; 9% in the assay on PRKD3; 0% in the assay with PRKG1. Further, the “%Inh” value stood at 0% in the assay on PRKG2; 4% in the assay on PRKR; 4% in the assay with PRKX; 51% with PRP4; 4% in the assay with PYK2; 0% in the assay with QSK. In addition, the “%Inh” value in the assay with RAF1 is recorded as 0%; with RET, 60%.
As to `CC(=O)Nc1cn2nc(Oc3cccc(NC(=O)c4cccc(C(F)(F)F)c4)c3)ccc2n1`, the “%Inh” value in the assay on PLK2, in the assay with PLK3, in the assay with PLK4, with PRKCD, with PRKCE and with PRKCH was 0% in each case. The “%Inh” value in the assay with PRKCI came to 0%; in the assay on PRKCQ, 0%; in the assay with PRKD1, 18%; in the assay on PRKD2, 17%; with PRKD3 it was 0%; in the assay on PRKG1 it was 11%. Also, the “%Inh” value in the assay with PRKG2 is on record as 13%; with PRKR, 4%; in the assay with PRKX, 0%; in the assay on PRP4 it was 0%; with PYK2, 7%; with QSK, 0%. Further, the “%Inh” value is given as 99.8% in the assay on RAF1 and 100% in the assay with RET.
As to `Cc1ccc(NC(=O)c2cccc(N3CCCCC3)c2)cc1-c1ccc(C(=O)NCC2CC2)cc1` [GSK1917008], the “%Inh” value amounted to 0% with PLK2; 0% in the assay with PLK3; 0% in the assay with PLK4; 10% in the assay with PRKCD; 3% with PRKCE; 19% in the assay on PRKCH. The “%Inh” value was found to be 5% in the assay on PRKCI; 0% in the assay on PRKCQ; 0% in the assay with PRKD1; 0% in the assay on PRKD2; 100% in the assay with PRKD3; 31% in the assay with PRKG1. For the same molecule, the “%Inh” value was 0% with PRKG2; 0% with PRKR; 26% in the assay with PRKX; 4% with PRP4; 0% with PYK2; 8% with QSK. For the same molecule, the “%Inh” value in the assay on RAF1 came out at 88%; with RET, 10%.
`COc1cccc(NC(=O)NCCNc2ccnc(Nc3ccc(F)cc3)n2)c1` [GSK1379879]: the “%Inh” value amounted to 0% in the assay on PLK2; 0% with PLK3; 4% in the assay with PLK4; 0% in the assay on PRKCD; 18% in the assay with PRKCE; 5% in the assay on PRKCH. The “%Inh” value with PRKCI is 20%; with PRKCQ, 12%; with PRKD1 it was 0%; with PRKD2 it was 0%; with PRKD3, 0%; with PRKG1, 4%. In addition, the “%Inh” value in the assay with PRKG2 is recorded as 0%; in the assay with PRKR it was 0%; with PRKX, 14%; with PRP4, 49%; in the assay on PYK2, 21%; with QSK it was 0%. The results for the “%Inh” value in the assay with RAF1 and in the assay with RET were 15% and 0%, respectively.
